This note sets out measurements from PMC7862700, “An all-to-all approach to the identification of sequence-specific readers for epigenetic DNA modifications on cytosine”.

What all share (experiment): DAPPL (digital affinity profiling via proximity ligation, sequencing); 10 mM Tris-HCl pH 7.5, 50 mM NaCl, 1 mM DTT, 4% glycerol, room temperature, 30 min; GST-TFs on glutathione beads, 16-mer random dsDNA library, 0.1% formaldehyde crosslink after washing; high values mean tight binding
For one test, the target named is T1, FEV (Homo sapiens, UniProt Q99581 1-238).
T1 sequence: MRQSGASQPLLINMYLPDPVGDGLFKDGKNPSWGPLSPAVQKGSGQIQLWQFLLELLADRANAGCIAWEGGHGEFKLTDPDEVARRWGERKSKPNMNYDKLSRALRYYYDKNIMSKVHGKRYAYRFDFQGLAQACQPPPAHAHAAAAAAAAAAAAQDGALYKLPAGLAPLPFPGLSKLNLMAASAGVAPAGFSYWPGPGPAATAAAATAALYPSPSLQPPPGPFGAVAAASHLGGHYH
The note with it: protein: recombinant; tags: N-terminal GST; dsDNA, one strand shown. The essentials:
(§1)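 After expression in yeast as GST fusions, human transcription factors were bound to glutathione beads, DNA-barcoded and mixed with a tag-only sample. The pools were incubated with 200 nmole of a 16-mer random double-stranded DNA library in Tris/NaCl/DTT/glycerol buffer (30 min, room temperature), washed and crosslinked with 0.1% formaldehyde. Proximity ligation with BsaI/T4 ligase ran for 1 h at 37 °C, before PCR amplification and sequencing on an Illumina NextSeq500. Binding signal is a hexamer's read frequency for a factor divided by its frequency for the tag-only sample.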

The next test deals with ETV5 (Homo sapiens, UniProt P41161 1-510). The note with it: protein: recombinant; tags: N-terminal GST; dsDNA, one strand shown. In outline:
as §1

A further test deals with HSF1 (Homo sapiens, UniProt Q00613 1-529). The note with it: protein: recombinant; tags: N-terminal GST; chain copies: 3; dsDNA, one strand shown. The essentials:
as §1

A further test addresses T2, SPIC (Homo sapiens, UniProt Q8N5J4 1-248).
T2 sequence: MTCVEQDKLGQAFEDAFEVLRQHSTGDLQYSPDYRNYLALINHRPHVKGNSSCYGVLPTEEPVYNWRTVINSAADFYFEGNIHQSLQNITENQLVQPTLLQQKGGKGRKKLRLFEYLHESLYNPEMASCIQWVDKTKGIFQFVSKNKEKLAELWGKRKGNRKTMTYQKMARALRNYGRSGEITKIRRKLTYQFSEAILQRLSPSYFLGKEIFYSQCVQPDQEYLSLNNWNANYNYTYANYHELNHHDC
Conditions: protein: recombinant; tags: N-terminal GST; dsDNA, one strand shown. In outline: as §1

A further test has as its target ELF4 (Homo sapiens, UniProt Q99607 1-663). Conditions: protein: recombinant; tags: N-terminal GST; dsDNA, one strand shown. The essentials: as §1
For the next test, the target named is T3, ELK4 (Homo sapiens, UniProt P28324-2 1-405).
T3 sequence: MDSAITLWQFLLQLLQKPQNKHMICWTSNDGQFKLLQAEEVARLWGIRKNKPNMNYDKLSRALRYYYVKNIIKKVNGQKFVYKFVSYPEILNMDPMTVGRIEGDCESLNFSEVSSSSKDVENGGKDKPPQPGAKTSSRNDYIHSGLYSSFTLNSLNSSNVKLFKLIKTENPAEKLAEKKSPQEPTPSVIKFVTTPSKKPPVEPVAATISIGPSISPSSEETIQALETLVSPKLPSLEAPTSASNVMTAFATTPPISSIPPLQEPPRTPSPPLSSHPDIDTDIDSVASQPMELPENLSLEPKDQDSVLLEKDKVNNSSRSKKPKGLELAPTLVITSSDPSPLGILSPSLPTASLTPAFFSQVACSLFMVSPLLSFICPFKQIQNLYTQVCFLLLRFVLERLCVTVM
The note with it: protein: recombinant; tags: N-terminal GST; dsDNA, one strand shown. In outline: as §1

The target of another test is T4, ETV2 (Homo sapiens, UniProt O00321 1-342).
T4 sequence: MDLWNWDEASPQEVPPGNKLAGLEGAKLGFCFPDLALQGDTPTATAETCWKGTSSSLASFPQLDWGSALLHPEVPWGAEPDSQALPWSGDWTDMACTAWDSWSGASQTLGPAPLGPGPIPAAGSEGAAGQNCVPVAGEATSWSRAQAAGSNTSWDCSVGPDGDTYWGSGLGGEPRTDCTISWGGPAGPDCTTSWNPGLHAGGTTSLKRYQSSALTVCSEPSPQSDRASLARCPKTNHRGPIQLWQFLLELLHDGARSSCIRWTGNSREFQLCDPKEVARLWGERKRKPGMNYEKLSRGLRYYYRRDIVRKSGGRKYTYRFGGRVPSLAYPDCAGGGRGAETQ
Conditions: protein: recombinant; tags: N-terminal GST; dsDNA, one strand shown. In outline: as §1

A further test deals with T5, ELF3 (Homo sapiens, UniProt P78545 1-371).
T5 sequence: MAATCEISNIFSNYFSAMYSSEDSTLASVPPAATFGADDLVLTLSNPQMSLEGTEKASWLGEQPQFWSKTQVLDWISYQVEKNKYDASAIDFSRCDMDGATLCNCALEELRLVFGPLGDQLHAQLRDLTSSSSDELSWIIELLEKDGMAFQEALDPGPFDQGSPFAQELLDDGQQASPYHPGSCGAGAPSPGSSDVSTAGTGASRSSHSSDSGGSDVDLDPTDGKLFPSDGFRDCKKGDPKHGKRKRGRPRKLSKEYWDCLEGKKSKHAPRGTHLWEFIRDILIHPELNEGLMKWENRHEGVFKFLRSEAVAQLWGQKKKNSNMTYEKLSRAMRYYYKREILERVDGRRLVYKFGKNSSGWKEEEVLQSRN
Conditions: protein: recombinant; tags: N-terminal GST; dsDNA, one strand shown. The essentials:
as §1

A further test concerns the target CRX (Homo sapiens, UniProt O43186 1-299). Conditions: protein: recombinant; tags: N-terminal GST; dsDNA, one strand shown. The essentials: as §1
For the next test, the target named is ETV1 (Homo sapiens, UniProt P50549 1-477). Conditions: protein: recombinant; tags: N-terminal GST; dsDNA, one strand shown. In outline:
as §1

Another test has as its target T6, ERF (Homo sapiens, UniProt P50548 1-548).
T6 sequence: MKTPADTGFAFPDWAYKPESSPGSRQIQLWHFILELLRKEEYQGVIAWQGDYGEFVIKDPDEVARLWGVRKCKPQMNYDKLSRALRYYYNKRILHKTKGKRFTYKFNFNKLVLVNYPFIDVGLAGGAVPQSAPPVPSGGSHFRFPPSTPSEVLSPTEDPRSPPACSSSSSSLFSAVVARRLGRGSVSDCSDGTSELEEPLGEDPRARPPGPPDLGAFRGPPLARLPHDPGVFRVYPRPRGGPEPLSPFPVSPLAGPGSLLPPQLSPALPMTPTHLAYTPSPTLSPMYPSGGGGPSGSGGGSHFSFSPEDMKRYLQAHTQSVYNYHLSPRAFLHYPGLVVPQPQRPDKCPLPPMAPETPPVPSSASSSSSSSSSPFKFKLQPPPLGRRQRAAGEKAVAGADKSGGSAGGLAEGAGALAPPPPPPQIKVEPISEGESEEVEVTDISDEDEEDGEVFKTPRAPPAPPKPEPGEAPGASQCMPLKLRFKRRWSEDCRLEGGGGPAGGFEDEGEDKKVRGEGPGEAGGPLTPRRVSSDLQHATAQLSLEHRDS
Conditions: protein: recombinant; tags: N-terminal GST; dsDNA, one strand shown. The essentials:
as §1

The target in the next test is T7, ETV3L (Homo sapiens, UniProt Q6ZN32 1-361).
T7 sequence: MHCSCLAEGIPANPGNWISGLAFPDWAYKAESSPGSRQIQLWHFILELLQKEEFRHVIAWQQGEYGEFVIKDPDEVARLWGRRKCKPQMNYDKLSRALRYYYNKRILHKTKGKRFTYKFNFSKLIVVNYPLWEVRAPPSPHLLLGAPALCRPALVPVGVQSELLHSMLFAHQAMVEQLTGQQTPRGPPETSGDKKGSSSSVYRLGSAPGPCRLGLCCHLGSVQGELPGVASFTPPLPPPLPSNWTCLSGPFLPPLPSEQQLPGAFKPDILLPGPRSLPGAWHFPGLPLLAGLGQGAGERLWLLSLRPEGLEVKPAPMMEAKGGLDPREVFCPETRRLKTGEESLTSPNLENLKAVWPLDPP
The note with it: protein: recombinant; tags: N-terminal GST; dsDNA, one strand shown. In outline:
as §1

In a further test the target is T8, ETS2 (Homo sapiens, UniProt P15036 1-469).
T8 sequence: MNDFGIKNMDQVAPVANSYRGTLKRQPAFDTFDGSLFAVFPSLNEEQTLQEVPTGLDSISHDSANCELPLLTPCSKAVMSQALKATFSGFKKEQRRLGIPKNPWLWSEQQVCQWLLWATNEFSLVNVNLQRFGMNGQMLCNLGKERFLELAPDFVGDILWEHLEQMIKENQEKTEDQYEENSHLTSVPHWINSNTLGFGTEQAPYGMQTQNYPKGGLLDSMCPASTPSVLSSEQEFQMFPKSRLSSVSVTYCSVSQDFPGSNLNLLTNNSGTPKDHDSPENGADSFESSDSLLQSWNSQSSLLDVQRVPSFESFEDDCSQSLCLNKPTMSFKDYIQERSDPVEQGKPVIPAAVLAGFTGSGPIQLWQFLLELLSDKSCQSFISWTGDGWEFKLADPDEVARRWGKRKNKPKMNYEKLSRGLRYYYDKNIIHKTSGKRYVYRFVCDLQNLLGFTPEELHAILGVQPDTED
Conditions: protein: recombinant; tags: N-terminal GST; dsDNA, one strand shown. The essentials:
as §1

For the next test, the target named is T9, SPDEF (Homo sapiens, UniProt O95238 1-335).
T9 sequence: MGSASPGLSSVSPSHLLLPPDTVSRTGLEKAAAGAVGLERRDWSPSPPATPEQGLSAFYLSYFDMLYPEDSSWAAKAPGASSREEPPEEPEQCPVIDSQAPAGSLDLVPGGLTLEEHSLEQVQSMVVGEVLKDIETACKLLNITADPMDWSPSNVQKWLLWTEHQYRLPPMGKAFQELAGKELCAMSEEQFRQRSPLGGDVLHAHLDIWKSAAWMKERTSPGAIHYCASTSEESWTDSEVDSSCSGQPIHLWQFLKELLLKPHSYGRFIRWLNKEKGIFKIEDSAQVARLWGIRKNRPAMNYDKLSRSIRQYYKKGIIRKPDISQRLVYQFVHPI
The note with it: protein: recombinant; tags: N-terminal GST; dsDNA, one strand shown. In outline:
as §1

The next test has as its target T10, ETV7 (Homo sapiens, UniProt Q9Y603 1-341).
T10 sequence: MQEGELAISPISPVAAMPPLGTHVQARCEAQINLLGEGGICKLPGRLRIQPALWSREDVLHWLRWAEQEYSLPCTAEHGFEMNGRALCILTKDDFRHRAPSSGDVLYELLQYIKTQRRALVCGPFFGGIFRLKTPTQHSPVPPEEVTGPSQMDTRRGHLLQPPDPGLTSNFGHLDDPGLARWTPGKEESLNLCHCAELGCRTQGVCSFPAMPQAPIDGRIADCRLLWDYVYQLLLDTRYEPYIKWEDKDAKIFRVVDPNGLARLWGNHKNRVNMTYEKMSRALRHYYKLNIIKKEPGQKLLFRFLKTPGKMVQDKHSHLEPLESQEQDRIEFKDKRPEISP
Conditions: protein: recombinant; tags: N-terminal GST; dsDNA, one strand shown. In outline: as §1

A further test addresses T11, ELF5 (Homo sapiens, UniProt Q9UKW6-2 1-255).
T11 sequence: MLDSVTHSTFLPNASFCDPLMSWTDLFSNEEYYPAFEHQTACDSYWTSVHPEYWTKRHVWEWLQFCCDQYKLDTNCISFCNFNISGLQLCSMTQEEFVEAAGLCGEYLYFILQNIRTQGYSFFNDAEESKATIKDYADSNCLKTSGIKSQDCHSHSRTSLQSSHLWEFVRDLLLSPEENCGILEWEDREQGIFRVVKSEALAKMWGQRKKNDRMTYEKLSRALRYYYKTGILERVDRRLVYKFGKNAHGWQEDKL
Conditions: protein: recombinant; tags: N-terminal GST; dsDNA, one strand shown. In outline: as §1

Another test has as its target T12, ETV3 (Homo sapiens, UniProt P41162-2 1-143).
T12 sequence: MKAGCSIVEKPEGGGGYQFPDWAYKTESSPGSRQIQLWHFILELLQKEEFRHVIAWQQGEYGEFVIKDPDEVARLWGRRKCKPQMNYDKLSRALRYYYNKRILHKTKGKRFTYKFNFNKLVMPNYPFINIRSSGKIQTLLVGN
Conditions: protein: recombinant; tags: N-terminal GST; dsDNA, one strand shown. The essentials: as §1

A further test concerns the target ETV6 (Homo sapiens, UniProt P41212 1-452). The note with it: protein: recombinant; tags: N-terminal GST; dsDNA, one strand shown. The essentials:
as §1

Chain of HSF1 (Q00613 whole entry): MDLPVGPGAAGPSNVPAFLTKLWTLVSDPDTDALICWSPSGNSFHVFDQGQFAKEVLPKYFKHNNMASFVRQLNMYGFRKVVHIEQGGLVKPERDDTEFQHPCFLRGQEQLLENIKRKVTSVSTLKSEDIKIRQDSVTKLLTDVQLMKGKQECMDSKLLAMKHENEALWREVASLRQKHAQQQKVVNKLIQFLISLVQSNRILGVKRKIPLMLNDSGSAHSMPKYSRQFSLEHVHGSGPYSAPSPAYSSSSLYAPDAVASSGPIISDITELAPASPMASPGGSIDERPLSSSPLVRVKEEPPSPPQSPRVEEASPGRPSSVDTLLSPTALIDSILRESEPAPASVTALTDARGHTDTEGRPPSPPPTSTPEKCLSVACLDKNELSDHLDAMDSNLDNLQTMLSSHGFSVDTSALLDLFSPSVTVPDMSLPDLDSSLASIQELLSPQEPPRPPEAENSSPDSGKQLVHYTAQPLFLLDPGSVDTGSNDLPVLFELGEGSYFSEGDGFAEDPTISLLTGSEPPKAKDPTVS
Chain of ELF4 (Q99607 whole entry): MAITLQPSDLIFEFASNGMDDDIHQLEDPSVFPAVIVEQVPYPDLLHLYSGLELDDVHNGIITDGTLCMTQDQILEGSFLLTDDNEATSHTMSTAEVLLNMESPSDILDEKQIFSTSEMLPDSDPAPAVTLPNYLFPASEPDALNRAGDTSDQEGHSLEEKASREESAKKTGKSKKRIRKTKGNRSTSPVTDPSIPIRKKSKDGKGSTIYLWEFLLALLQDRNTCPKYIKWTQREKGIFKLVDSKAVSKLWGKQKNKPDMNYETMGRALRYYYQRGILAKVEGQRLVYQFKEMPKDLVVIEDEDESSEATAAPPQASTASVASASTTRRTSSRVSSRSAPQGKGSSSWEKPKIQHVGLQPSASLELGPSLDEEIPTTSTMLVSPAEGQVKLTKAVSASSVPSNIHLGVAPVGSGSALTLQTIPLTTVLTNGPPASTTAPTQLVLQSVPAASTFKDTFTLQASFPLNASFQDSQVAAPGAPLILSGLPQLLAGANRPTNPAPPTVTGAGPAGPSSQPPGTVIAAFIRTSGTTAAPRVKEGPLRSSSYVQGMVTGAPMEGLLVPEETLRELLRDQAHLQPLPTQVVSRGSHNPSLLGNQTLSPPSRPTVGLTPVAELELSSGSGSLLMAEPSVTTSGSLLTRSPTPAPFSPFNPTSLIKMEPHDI
Chain of ETV1 (P50549 whole entry): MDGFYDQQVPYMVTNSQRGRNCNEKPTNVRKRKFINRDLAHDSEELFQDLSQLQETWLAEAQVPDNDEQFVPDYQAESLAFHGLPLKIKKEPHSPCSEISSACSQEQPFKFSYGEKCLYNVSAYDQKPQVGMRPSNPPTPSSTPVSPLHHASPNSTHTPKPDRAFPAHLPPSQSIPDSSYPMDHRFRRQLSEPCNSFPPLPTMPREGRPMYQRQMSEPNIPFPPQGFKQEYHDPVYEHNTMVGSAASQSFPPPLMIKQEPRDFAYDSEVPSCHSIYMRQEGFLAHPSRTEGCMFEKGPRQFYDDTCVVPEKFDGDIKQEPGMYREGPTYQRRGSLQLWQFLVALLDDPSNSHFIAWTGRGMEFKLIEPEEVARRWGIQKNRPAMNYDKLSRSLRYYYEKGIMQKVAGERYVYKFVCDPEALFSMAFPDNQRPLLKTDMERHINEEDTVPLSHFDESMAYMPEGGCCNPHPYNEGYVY
Chain of ETV5 (P41161 whole entry): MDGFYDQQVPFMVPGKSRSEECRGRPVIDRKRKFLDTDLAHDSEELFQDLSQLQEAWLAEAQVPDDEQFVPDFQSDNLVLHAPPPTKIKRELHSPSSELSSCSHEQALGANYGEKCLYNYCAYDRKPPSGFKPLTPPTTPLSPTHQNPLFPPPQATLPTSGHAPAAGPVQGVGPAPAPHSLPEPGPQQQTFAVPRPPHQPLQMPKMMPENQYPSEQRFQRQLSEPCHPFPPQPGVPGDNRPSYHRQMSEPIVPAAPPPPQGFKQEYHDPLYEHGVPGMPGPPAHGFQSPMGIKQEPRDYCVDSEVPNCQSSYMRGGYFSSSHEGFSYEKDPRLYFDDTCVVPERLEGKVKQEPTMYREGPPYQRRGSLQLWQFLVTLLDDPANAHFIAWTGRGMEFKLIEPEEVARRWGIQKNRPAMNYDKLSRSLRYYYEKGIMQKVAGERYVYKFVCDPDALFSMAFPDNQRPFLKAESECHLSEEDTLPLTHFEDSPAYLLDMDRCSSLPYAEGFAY
Chain of CRX (O43186 whole entry): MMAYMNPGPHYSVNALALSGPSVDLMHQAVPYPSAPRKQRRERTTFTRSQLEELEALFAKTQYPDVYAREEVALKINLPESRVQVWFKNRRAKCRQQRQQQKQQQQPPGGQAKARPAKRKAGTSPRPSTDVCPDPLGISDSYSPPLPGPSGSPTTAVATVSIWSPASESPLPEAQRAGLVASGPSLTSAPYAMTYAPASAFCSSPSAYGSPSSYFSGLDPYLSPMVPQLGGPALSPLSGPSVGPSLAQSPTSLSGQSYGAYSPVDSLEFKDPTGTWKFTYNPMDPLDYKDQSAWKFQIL
Chain of ETV6 (P41212 whole entry): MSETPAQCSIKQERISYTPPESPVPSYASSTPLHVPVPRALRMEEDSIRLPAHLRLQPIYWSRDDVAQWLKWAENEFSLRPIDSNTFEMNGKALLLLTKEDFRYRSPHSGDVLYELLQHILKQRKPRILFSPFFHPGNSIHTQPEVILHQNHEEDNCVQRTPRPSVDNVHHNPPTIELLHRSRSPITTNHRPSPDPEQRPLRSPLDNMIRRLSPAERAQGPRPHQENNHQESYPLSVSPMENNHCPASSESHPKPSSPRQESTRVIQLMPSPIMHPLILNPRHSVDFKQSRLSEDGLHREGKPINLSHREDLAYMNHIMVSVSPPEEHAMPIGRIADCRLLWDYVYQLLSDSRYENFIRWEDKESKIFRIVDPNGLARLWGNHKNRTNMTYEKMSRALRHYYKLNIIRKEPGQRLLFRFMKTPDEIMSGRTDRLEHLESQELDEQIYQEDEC

Take ATCTGC: the binding signal with FEV was 1.41 fold enrichment (6-mer frequency, TF over GST control); with ETV5, 1.46 fold enrichment (6-mer frequency, TF over GST control); in the test with HSF1 it was 1.44 fold enrichment (6-mer frequency, TF over GST control); in the test with SPIC it was 1.46 fold enrichment (6-mer frequency, TF over GST control); in the test with ELF4, 1.44 fold enrichment (6-mer frequency, TF over GST control); with ELK4, 1.5 fold enrichment (6-mer frequency, TF over GST control). Also, the binding signal with ETV2 is 1.44 fold enrichment (6-mer frequency, TF over GST control); with ELF3, 1.14 fold enrichment (6-mer frequency, TF over GST control); with CRX it was 1.67 fold enrichment (6-mer frequency, TF over GST control); in the test with ETV1, 1.36 fold enrichment (6-mer frequency, TF over GST control); with ERF it was 1.31 fold enrichment (6-mer frequency, TF over GST control); with ETV3L, 1.4 fold enrichment (6-mer frequency, TF over GST control). Moreover, the binding signal is 1.37 fold enrichment (6-mer frequency, TF over GST control) with ETS2; 1.36 fold enrichment (6-mer frequency, TF over GST control) with SPDEF; 1.38 fold enrichment (6-mer frequency, TF over GST control) with ETV7; 1.31 fold enrichment (6-mer frequency, TF over GST control) with ELF5; 1.36 fold enrichment (6-mer frequency, TF over GST control) with ETV3; 1.29 fold enrichment (6-mer frequency, TF over GST control) in the test with ETV6.
